Some test systems named below: SR leukemia; RPMI-8226 leukemia; OVCAR-8 ovarian; OVCAR-5 ovarian; OVCAR-4 ovarian; SK-OV-3 ovarian; IGROV1 ovarian; OVCAR-3 ovarian; HS 578T breast; NCI/ADR-RES ovarian; T-47D breast; BT-549 breast; MDA-MB-435 melanoma; SW-620 colon; MCF7 breast; HCT-116 colon; HCC-2998 colon; KM12 colon; MDA-MB-468 breast.
Assay in all cases: NCI-60 one-dose screen, 48 h (100 = growth as untreated, 0 = no growth, -100 = all killed)
Holding throughout (details): 10 µM unless noted

Each structure is given as a SMILES string. Where “and” joins values, the source holds several entries; their conditions need not be identical. Equal values may be shown once. Compounds without any hit were thinned out: in the full panel of roughly 83,000, 20% have a hit.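 Note: values are percent growth. 100 is the growth of untreated cells, values between 100 and 0 indicate rising inhibition; between -100 and 0 indicates cell death.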 Values without a mark were called inactive. Calls of active or inactive are those of the source. The calls were made as follows: active = growth percent below 10; inactive = the rest.

Take `Cc1ccc(C(=O)C[n+]2cccc3c4ccccc4ccc32)cc1`: the growth with SR leukemia was 2.32% (active); in the experiment with RPMI-8226 leukemia, 4.63% (active); in the experiment on OVCAR-8 ovarian, 22.5%; with OVCAR-5 ovarian, 31.3%; in the experiment on OVCAR-4 ovarian it was 21.1%; with SK-OV-3 ovarian it was 33.9%. For the same molecule, the growth in the experiment with IGROV1 ovarian was 30.9%; in the experiment with OVCAR-3 ovarian, 30.3%; in the experiment with HS 578T breast, 27.6%; with NCI/ADR-RES ovarian, 80.9%; in the experiment on T-47D breast, 43.8%; with BT-549 breast, 20.8%. In addition, the growth with MDA-MB-435 melanoma was 13.5%; with SW-620 colon it was 19.5%; in the experiment with MCF7 breast, 11.8%; with HCT-116 colon, 11.8%; in the experiment on HCC-2998 colon it was 17.4%; in the experiment on KM12 colon, 25.7%. In addition, the growth in the experiment with MDA-MB-468 breast is -10.3% (active).

Regarding `Cc1ccc2nc(COc3ccc(C(=O)NNC(=O)Nc4ccc(Cl)c(C(F)(F)F)c4)cc3)[nH]c2c1`, the growth in the experiment with SR leukemia was 16.8%; in the experiment with RPMI-8226 leukemia, 59.5%; in the experiment with OVCAR-8 ovarian it was 10.7%; with OVCAR-5 ovarian, 66.9%; with OVCAR-4 ovarian, 74%; in the experiment with SK-OV-3 ovarian, 70.9%. For the same molecule, the growth with IGROV1 ovarian is 52.2%; with OVCAR-3 ovarian it was 28.9%; in the experiment with HS 578T breast it was 39.7%; in the experiment on NCI/ADR-RES ovarian, 95.8%; in the experiment with T-47D breast, -24.8% (active); in the experiment with BT-549 breast, -2.01% (active). Further, the growth in the experiment on MDA-MB-435 melanoma is 8.76% (active); in the experiment with SW-620 colon it was 43.4%; with MCF7 breast, 53.4%; in the experiment on HCT-116 colon it was 4.51% (active); with HCC-2998 colon, 70.1%; in the experiment with KM12 colon it was 24.9%. Also, in the experiment with MDA-MB-468 breast, the growth was -56.9% (active).

Take `COc1ccc2[nH]c(=O)cc(-n3ncc(C(=O)/C=C/c4cc(OC)c(OC)c(OC)c4)c3C)c2c1`: the growth was -11.8% (active) in the experiment with SR leukemia; -45.2% (active) in the experiment with RPMI-8226 leukemia; 14.5% in the experiment on OVCAR-8 ovarian; -26.3% (active) in the experiment with OVCAR-5 ovarian; 36.5% with OVCAR-4 ovarian; 6.3% (active) in the experiment on SK-OV-3 ovarian. For the same molecule, the growth in the experiment on IGROV1 ovarian was -0.815% (active); with OVCAR-3 ovarian, -34.6% (active); in the experiment on HS 578T breast, 57.3%; in the experiment on NCI/ADR-RES ovarian, 7.59% (active); with T-47D breast it was 5.38% (active); in the experiment on BT-549 breast, -57.2% (active). Further, the growth in the experiment with MDA-MB-435 melanoma is 1.51% (active); in the experiment with SW-620 colon it was -51.9% (active); with MCF7 breast, 1.39% (active); in the experiment on HCT-116 colon it was -52.9% (active); in the experiment with HCC-2998 colon, -93.9% (active); in the experiment on KM12 colon, -37.2% (active). The growth in the experiment with MDA-MB-468 breast was -71.1% (active).

For the molecule `COc1cc(/C=C/C(=O)c2ccc(S(=O)(=O)NCCNc3nc(N(C)C)nc(N4CCOCC4)n3)cc2)cc(OC)c1OC`, the growth was -28.2% (active) in the experiment on SR leukemia; -14.5% (active) in the experiment on RPMI-8226 leukemia; -49.5% (active) in the experiment on OVCAR-8 ovarian; -33.1% (active) in the experiment on OVCAR-5 ovarian; 8.16% (active) with OVCAR-4 ovarian; 60.3% with SK-OV-3 ovarian. Moreover, the growth is -55% (active) in the experiment on IGROV1 ovarian; -42.2% (active) in the experiment with OVCAR-3 ovarian; 19.9% with HS 578T breast; -39.1% (active) in the experiment with NCI/ADR-RES ovarian; 29.9% with T-47D breast; -73.3% (active) in the experiment with BT-549 breast. Also, the growth in the experiment with MDA-MB-435 melanoma was -56% (active); in the experiment on SW-620 colon, -100% (active); with MCF7 breast, -96.4% (active); with HCT-116 colon it was -100% (active); in the experiment on HCC-2998 colon it was -100% (active); with KM12 colon, -100% (active). Besides, the growth in the experiment on MDA-MB-468 breast was -100% (active).

Turning to `CN(C)c1nc(NCCNS(=O)(=O)c2ccc(C(=O)/C=C/c3ccccc3)cc2)nc(N2CCOCC2)n1`, the growth with SR leukemia was -42.7% (active); in the experiment on RPMI-8226 leukemia, 0.0245% (active); in the experiment with OVCAR-8 ovarian, 83.4%; in the experiment on OVCAR-5 ovarian, 93.6%; in the experiment with OVCAR-4 ovarian, 88.3%; in the experiment on SK-OV-3 ovarian, 97.7%. The growth was 80.5% in the experiment with IGROV1 ovarian; 111% in the experiment on OVCAR-3 ovarian; 76.1% in the experiment with HS 578T breast; 82.4% in the experiment on NCI/ADR-RES ovarian; 73.1% in the experiment with T-47D breast; 94.3% in the experiment on BT-549 breast. The growth in the experiment on MDA-MB-435 melanoma was 83.3%; in the experiment on SW-620 colon it was -11.3% (active); with MCF7 breast it was -4.51% (active); in the experiment on HCT-116 colon it was -28.5% (active); in the experiment on HCC-2998 colon, 89.4%; in the experiment with KM12 colon, -11.1% (active). In addition, in the experiment on MDA-MB-468 breast, the growth is 52.1%.

Take `Clc1ccc2c(NCCNC34CC5CC(CC(C5)C3)C4)ccnc2c1`: the growth in the experiment with SR leukemia is -35.2% (active); with RPMI-8226 leukemia it was 0.134% (active); with OVCAR-8 ovarian, -63.4% (active); in the experiment with OVCAR-5 ovarian it was -37.1% (active); in the experiment with OVCAR-4 ovarian, -57.3% (active); with SK-OV-3 ovarian, -83.1% (active). Besides, the growth in the experiment with IGROV1 ovarian was -55.6% (active); in the experiment with OVCAR-3 ovarian it was -52.4% (active); in the experiment on HS 578T breast, -45.4% (active); in the experiment with NCI/ADR-RES ovarian, -71.3% (active); in the experiment on T-47D breast, -47.2% (active); in the experiment on BT-549 breast it was -86.5% (active). For the same molecule, the growth in the experiment on MDA-MB-435 melanoma was -72.3% (active); with SW-620 colon it was -47.1% (active); in the experiment with MCF7 breast, -78.7% (active); in the experiment with HCT-116 colon, -40.1% (active); with HCC-2998 colon, -89.5% (active); in the experiment with KM12 colon, -96.8% (active). In the experiment with MDA-MB-468 breast, the growth is -92.3% (active).

Consider `Nc1cccc(-n2c(COc3ccc(I)cc3)nc3ccccc32)c1`, for which the growth in the experiment with SR leukemia is 64.7% and 101%; in the experiment on RPMI-8226 leukemia it was 68.9% and 104%; in the experiment on OVCAR-8 ovarian, 93.4% and 106%; with OVCAR-5 ovarian, 88.6% and 105%; with OVCAR-4 ovarian, 66.2% and 105%; in the experiment on SK-OV-3 ovarian, 64.7% and 102%. Further, the growth in the experiment with IGROV1 ovarian is 46.8% and 107%; in the experiment on OVCAR-3 ovarian, 87.7% and 83.2%; in the experiment with HS 578T breast, 63.2% and 110%; with NCI/ADR-RES ovarian it was 74.3% and 102%; in the experiment with T-47D breast, 54.6% and 99.2%; with BT-549 breast it was 92.6% and 99.7%. Moreover, the growth in the experiment on MDA-MB-435 melanoma was 95.9% and 99.7%; in the experiment on SW-620 colon, 86.3% and 104%; in the experiment on MCF7 breast, 67.9% and 98.9%; in the experiment on HCT-116 colon, 76% and 102%; with HCC-2998 colon, 118% and 113%; in the experiment with KM12 colon it was 87.9% and 99.6%. Moreover, the growth with MDA-MB-468 breast is 72.2% and 102%.

As to `N/C(=N\c1nc2ccccc2s1)NC(=O)Nc1ccccc1F`, the growth with SR leukemia is 20.8%; with RPMI-8226 leukemia, 15.8%; in the experiment with OVCAR-8 ovarian, 10.6%; in the experiment on OVCAR-5 ovarian, 31.4%; in the experiment with OVCAR-4 ovarian, 49.6%; in the experiment on SK-OV-3 ovarian, -1.47% (active). For the same molecule, the growth in the experiment with IGROV1 ovarian was 37.5%; in the experiment with OVCAR-3 ovarian, 7.03% (active); with HS 578T breast, 7.56% (active); with NCI/ADR-RES ovarian, -14.8% (active); with T-47D breast it was 31.1%; in the experiment with BT-549 breast it was 30.2%. The growth is -18.1% (active) in the experiment on MDA-MB-435 melanoma; 43% in the experiment on SW-620 colon; 20.1% in the experiment with MCF7 breast; 10.2% in the experiment with HCT-116 colon; 45.9% in the experiment on HCC-2998 colon; 22.6% in the experiment on KM12 colon. The growth in the experiment with MDA-MB-468 breast was -12.3% (active).

The record behind these values is PubChem BioAssay (NCI).
